The source of these data is PubChem BioAssay AID1645858 (Buhrlage Lab, Dana-Farber Cancer Institute and Novartis …, 2021).

The campaign covered roughly 47,000 compounds. About 330 (0.7%) were called active. This is one part of a sample in which actives are shown more often than they occur. Values without a mark were called inactive. Cut-off read from the data, not from the text of the source: active = inhibition above about 30%; inactive = the rest.

By inhibition is commonly meant the change of the read-out against control, counted positive when it falls.

The target of the assay is OTU domain-containing protein 3 (Homo sapiens) (UniProt Q5T2D3). The experiment in a line: blocks human OTUD3 ubiquitin-rhodamine cleavage (AID 1645858). The settings on record: purified OTUD3, Ub-rhodamine fluorescence, 2 h; at 25 µM; stronger effect = higher value.
Chain of OTU domain-containing protein 3 (Homo sapiens) (Q5T2D3 whole entry, looked up, the tested form may be a part): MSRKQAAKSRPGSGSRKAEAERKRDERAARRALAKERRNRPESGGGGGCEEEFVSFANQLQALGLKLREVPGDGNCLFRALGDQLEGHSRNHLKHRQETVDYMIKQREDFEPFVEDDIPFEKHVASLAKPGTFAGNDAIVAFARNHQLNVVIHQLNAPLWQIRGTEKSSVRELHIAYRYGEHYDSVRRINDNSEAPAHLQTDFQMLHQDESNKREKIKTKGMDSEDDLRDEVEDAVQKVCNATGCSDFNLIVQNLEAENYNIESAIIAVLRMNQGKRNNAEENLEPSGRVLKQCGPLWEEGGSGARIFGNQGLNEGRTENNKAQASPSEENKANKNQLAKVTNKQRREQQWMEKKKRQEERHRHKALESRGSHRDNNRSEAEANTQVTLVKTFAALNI
In the case of `CCC(C)C1NC(=O)C(Cc2ccc(O)cc2)NC(=O)C(CCC(N)=O)NC(=O)C2CCCN2C(=O)C(C(C)C)NC(=O)C(CCC(=O)O)NC(=O)C(C(C)O)NC(=O)C(NC(=O)C(CCCN)NC(=O)C(CCC(=O)O)NC(=O)CCCCCCCCCCCCCC(C)C)Cc2ccc(cc2)OC1=O` (stereo not given), the inhibition is 5.05%. In the case of `O=C(c1cc2ccc(F)cc2[nH]1)N1CCOCC(Cc2ccncn2)C1` (stereo not given), the inhibition was -7.16%. With `Cc1ccc(C(=O)N2C[C@H]3NC(=O)c4ccccc4C(=O)[C@@]3(C)C2)cc1`, the inhibition is -0.0157%. `CCC(=O)N(C)CCc1noc(-c2[nH]c3ccc(C)cc3c2C)n1`: the inhibition is -11.5%. In the case of `Cc1cc2n(n1)CCCN2C(=O)CCC(=O)N1CCN(c2ccc(F)cc2)CC1` it was 7.75%. For the molecule `CC(=O)N[C@@H]1C[C@H](c2cccc(F)c2)O[C@@H]2CCC[C@@H]12`, the inhibition was -4.95%. With `O=C(N[C@@H]1C[C@@H](Oc2cccnc2)[C@H](O)[C@H]1N1CCCCC1)c1ccccn1`, the inhibition is -9.39%.

Regarding `Cc1ccc(NC(=O)C2CCN(S(=O)(=O)c3cnc[nH]3)CC2)cc1Cl`, the inhibition was -2.32%. Turning to `CCCNC(=O)c1cc(N2CCCC2)n2nccc2n1`, the inhibition was -68.7%. In the case of `CSc1ncnc2c1sc1nc(-c3ccccc3)c3c(c12)CC(C)(C)OC3` it was 7.31%; in that of `COc1ccc(-c2[nH]c3ccccc3c2SCCNC(=O)c2ccc(S(=O)(=O)N3CCOCC3)cc2)cc1`, 11.6%. As to `Cc1cnc2nc3c(cc2c1)CN(S(=O)(=O)c1cc(F)ccc1C)CC3`, the inhibition is -230%.

For the molecule `CCOC(=O)c1cc(C(=O)Nc2cccc(C(F)(F)F)c2)n2ccc(C)cc12`, the inhibition was -0.911%. On to `Cn1cc(C2CCCN2C(=O)c2ccc(-n3cccn3)nc2)cn1` (stereo not given), for which the inhibition was -5.62%.

With `O=C(O)CC1(CC(=O)Nc2ccc(Oc3ccccc3)cc2)CCCC1`, the inhibition was 15.9%. As to `COc1ccc(N2CC(C(=O)OCC(=O)Nc3ccc(F)cc3)CC2=O)cc1` (stereo not given), the inhibition was -3.39%. As to `O=C(CCc1nnc2n(CCc3ccccc3)c(=O)c3ccccc3n12)N1CCOCC1`, the inhibition was 4.98%. On to `Cc1cc(S(=O)(=O)N2CC=C(c3c(C)[nH]c4ccccc34)CC2)ccc1F`, for which the inhibition was -29.4%. Regarding `N#Cc1ccc(NC(=O)Nc2cccn(Cc3ccccc3F)c2=O)cc1`, the inhibition is 37.7% (active). `CN1CCN(c2ccc3nnc(CCC(=O)NC4CCN(Cc5ccccc5)CC4)n3n2)CC1`: the inhibition was 5.05%.

Take `CCC(Oc1ccccc1)C(=O)NCc1ccc2c(c1)OCO2` (stereo not given): the inhibition was 9.11%. Consider `N#Cc1cccc(CN2CC[C@@H]3[C@@H](CO[C@@H]3CNc3ncccn3)C2)c1`, for which the inhibition is 0.273%. To `COc1cccc(CN2C[C@@]34CN(C(=O)C5CCC5)C[C@@H](C[C@@H]3S2(=O)=O)O4)c1` belongs 9.25%. In the case of `Cc1cccc(Nc2nccnc2C2CCCN2C(=O)c2ccnnc2)n1` (stereo not given) it was 10.1%; in that of `COc1ccccc1N1CCN(C(=O)CSCc2ccccc2C)CC1`, -10.5%.

On to `COc1cccc(N2CCN(C(=O)c3sc4ncccc4c3-n3cccc3)CC2)c1`, for which the inhibition was 15.3%.

`COc1ccc(CNC(=O)c2[nH]nc3c2CCc2ccccc2-3)cc1`: the inhibition was -5.63%. On to `COc1cc(C2c3[nH]c4ccccc4c3C[C@@H]3C(=O)N(CCC4=CCCCC4)CC(=O)N23)cc(OC)c1OC` (stereo not given in full), for which the inhibition was -46.8%. In the case of `Cc1ccc(NC(=O)N2CCCC2c2cc(C)on2)c(Cl)c1` (stereo not given) it was -2.99%; in that of `Cc1coc2c(C)c3oc(=O)c(CC(=O)N4CC[C@@]5(O)CCCC[C@H]5C4)c(C)c3cc12`, -9.33%; in that of `O=C(Cc1c[nH]c2ccccc12)NC1(c2nc(-c3ccncc3)no2)CCCCC1`, -15.9%. To `COC(=O)c1ccc(NC(=O)CSc2nnc(C(C)Oc3ccccc3)n2C)cc1` (stereo not given) belongs -2.47%; to `CCCc1cc(=O)[nH]c2nnc(SCC(=O)N(CC)CC)n12`, -0.85%. With `CCc1cc(C(=O)NCc2ccccc2)nc2ccnn12`, the inhibition was -0.736%. For the molecule `Cc1occc1C(=O)Nc1cc(-c2ccc(F)cc2)nn1C`, the inhibition was -0.358%. To `Cc1ccc(S(=O)(=O)c2cnc3ccccc3c2N2CCC3(CC2)OCCO3)cc1` belongs 1.24%; to `Cc1nc2n(n1)CCN(C(=O)c1cc(-c3cccs3)[nH]n1)C2`, 0.034%; to `Oc1ccc(O)c2c1C(O)CCC21Oc2cccc3cccc(c23)O1` (stereo not given), -11.1%. For `CSc1nccc(-c2ccc(F)cc2)c1C#N`, the inhibition is 11%. Consider `Cc1ccc(S(=O)(=O)NCCc2nnc3ccc(SCC(=O)NCc4ccc5c(c4)OCO5)nn23)cc1`, for which the inhibition was 11.1%. For `COc1ccc(-c2ccc(CCC(=O)NCc3ccccc3)o2)cc1`, the inhibition was 0.714%. For the molecule `Cc1nn(-c2ccccn2)c2ncc(C(=O)c3cc(F)ccc3O)cc12`, the inhibition is -3.93%. In the case of `COc1ccc(NC(=O)c2cn(C)nc2S(=O)(=O)N2CCCCCC2)cc1`, the inhibition is 11%. In the case of `COc1ccccc1N(CC(=O)N1c2ccccc2CC1C)S(=O)(=O)c1ccc(F)cc1` (stereo not given) it was 14%; in that of `Cc1cccc(Nc2cccc(C3CCCN3C(=O)c3cccnc3)n2)n1` (stereo not given), -0.95%; in that of `NS(=O)(=O)c1ccc(NS(=O)(=O)c2ccc(NC(=O)c3ccccc3)cc2)cc1`, 4.22%.

As to `C=C1CCC2[C@](C)(CCC[C@]2(C)C(=O)OC)[C@H]1CCc1ccoc1CNCC(=O)O` (stereo not given in full), the inhibition was -1.63%. Consider `Cc1cc(CN2CC[C@H]3[C@H]2CCN3S(C)(=O)=O)oc1C`, for which the inhibition is -12%. As to `CNc1nc(N2CCCCCC2)nc(-n2cnc(SC)n2)n1`, the inhibition is -0.432%.

`CCNC(=O)CCc1nc2c(C)nn(-c3ccccc3)c2n(CC)c1=O`: the inhibition was 9.41%. In the case of `Cc1ccc(NC(=O)N2CCC(CC(=O)N3CCCCC3)CC2)cc1` it was -0.189%; in that of `CC(=O)c1ccc(NC(=O)CSc2ncnc3c2cnn3-c2ccc(C)cc2C)cc1`, -0.915%.

Take `COc1ccc(CC2c3cc(OC)c(OC)cc3CCN2C(=O)c2ccc(C)c(Cl)c2)cc1OC` (stereo not given): the inhibition was 1.03%.

Consider `O=C(NCc1ccc(F)cc1)C1CCc2nc(N3CCCCC3)ncc2C1` (stereo not given), for which the inhibition is 1.53%.

Take `CN(C(=O)COc1ccc(C(N)=O)cc1)C1CCCCC1`: the inhibition was -6.97%.

Turning to `Clc1ccc(C2NC3=NCN(Cc4ccco4)CN3c3nc4ccccc4n32)cc1` (stereo not given), the inhibition was 11.6%. Regarding `CC(C)c1cc(C2CCCN2C(=O)Cc2ccc(F)cc2)no1` (stereo not given), the inhibition was 2.85%.

As to `Cc1cc(Cl)ccc1NC(=O)c1ccc(=O)[nH]c1`, the inhibition is -2.31%.

In the case of `CCN(CC)S(=O)(=O)c1ccc(C(=O)Nc2sc(C)c(C)c2C(N)=O)cc1`, the inhibition is -4.61%. For `Cc1ccccc1CNC(=O)c1cn(C)nc1S(=O)(=O)N1CCC(C)CC1`, the inhibition is 1.12%. For the molecule `CC(C)=CCC(O)C1=CC(=O)c2c(O)ccc(O)c2C1=O` (stereo not given), the inhibition is 94.7% (active). As for `CC(C)c1ncc(CN2CCC3(CC2)CN(S(C)(=O)=O)Cc2ccccc2O3)cn1`, the inhibition was -4.5%.

For `O=C(CNS(=O)(=O)/C=C/c1ccccc1)N1CCCC(c2nc3ccccc3s2)C1` (stereo not given), the inhibition is -13.9%. To `O=C(Cn1cnc2ccccc21)N1CC(c2nc(-c3ccncc3)no2)C1` belongs -2.15%; to `COc1cccc(-n2c(=O)c(C(=O)NC(C)c3ccccc3)c(O)c3cccnc32)c1` (stereo not given), 1.53%. Turning to `c1cc(CNCc2ccc3c(c2)OCO3)ccn1`, the inhibition is 0.0568%. In the case of `CCCCC1CCC(C(=O)N2CCC(C3(C)NC(=O)NC3=O)CC2)CC1` (stereo not given) it was 5.45%.

For `CCc1ccc(S(=O)(=O)N2CCC3(CC2)COCCN(Cc2cccnc2)C3)cc1`, the inhibition is -4.96%.

In the case of `COC(=O)c1ccc(CN(C)C(=O)c2ccc(-c3nnc(-c4ccccc4)o3)cc2)cc1`, the inhibition is -0.482%.

Turning to `CCNC1CN(C(=O)Cn2nnc3ccccc32)C2(CCCCC2)C1` (stereo not given), the inhibition was 2.28%. As for `COc1cccc(NC(=O)C2Cc3ccccc3N2C(=O)c2ccccc2)c1` (stereo not given), the inhibition was 12%. In the case of `Clc1cc2nc(N3CCN(c4ccccn4)CC3)c3nncn3c2cc1Cl` it was 44.6% (active); in that of `CN1CCN(c2nc3c(s2)CN(C(=O)c2ccnn2C)CC3)CC1`, -25.7%; in that of `Cc1ccc(NS(=O)(=O)c2ccc3c(c2)NC(=O)CC(=O)N3)cc1F`, -1.08%. Take `O=C(Nc1nnc(-c2cccc([N+](=O)[O-])c2)o1)C1CCN(S(=O)(=O)c2ccc3c(c2)CCC3)CC1`: the inhibition was 30.3% (active). On to `COC(=O)c1cc(S(=O)(=O)Nc2ccc(NC(=O)c3ccccc3)cc2)ccc1Cl`, for which the inhibition is 2.44%. Regarding `CCC(C)C1C(=O)/C(=C(\O)C2C3C(C)CC(C)CC3C=CC2C2(C)OC2C)C(=O)N1C` (stereo not given), the inhibition was 18.9%. To `Cc1nccc(N2CCC(Cc3cncc(-c4cnc(C)n4C)n3)C2)n1` (stereo not given) belongs 3.33%; to `Cc1nn(CC(C)C)c(C)c1CC(=O)N1CCCC1c1cnn(C)c1` (stereo not given), -0.626%; to `COc1ccc(Cl)cc1C(=O)NCC(c1ccsc1)N1CCOCC1` (stereo not given), -5.99%. With `Cc1noc(C)c1C1CCCN1S(=O)(=O)c1cccc(Cl)c1` (stereo not given), the inhibition was 0.263%.

For `CC(Oc1ccccc1)C(=O)Nc1ccc(-c2cn3cccnc3n2)cc1` (stereo not given), the inhibition was 4.02%.

Regarding `Cc1cc(C)nc(N(C(=O)C2CC2)c2ccc(OC(F)(F)F)cc2)n1`, the inhibition is -7.68%. To `CC(C)C(NS(=O)(=O)c1ccccc1)C(=O)OCC(=O)Nc1cc([N+](=O)[O-])ccc1F` (stereo not given) belongs 6.16%; to `O=C1CC(C(=O)N2CCC(c3ccc(Nc4ncccn4)cn3)CC2)c2ccccc2N1` (stereo not given), -7.6%.
